These results are taken from PubChem BioAssay (NCATS).

Inconclusive results are not listed. Active and inactive are the calls of the source. Unless noted, calls follow the shape of the dose curve; as a rule, active = well fitted curve in the direction sought with a large enough effect; inconclusive = small, poorly fitted or top-dose-only effect, or another doubt; inactive = no such curve, though single readings can be large; an effect the other way counts as inactive or inconclusive.

The target of assay [1] is Catechol O-methyltransferase (Homo sapiens) (UniProt P21964). Nature of the assay: Confirmatory Screen for Target Class Profiling of Small Molecule Inhibitors of Methyltransferases (AID 1745852). As to activity change, negative = inhibition: % is scaled to controls: 0 for no effect and ±100 for the full control effect. The following applies: MTase-Glo luminescence, SAH detection, recombinant enzyme; measured here: COMT max response; stronger effect = lower value.
Assay [2] concerns the target Guanidinoacetate N-methyltransferase (Homo sapiens) (UniProt Q14353). The description is as above. The following applies: MTase-Glo luminescence, SAH detection, recombinant enzyme; activity change, negative = inhibition: at 57.3 µM (top of the series) unless noted; series mostly up to 57.3 µM.
Assay [3] deals with Nicotinamide N-methyltransferase (Homo sapiens) (UniProt P40261). Described as above. The following applies: MTase-Glo luminescence, SAH detection, recombinant enzyme; measured here: NNMT max response; stronger effect = lower value.
Assay [4] addresses Phenylethanolamine N-methyltransferase (Homo sapiens) (UniProt P11086). Described as above. The following applies: MTase-Glo luminescence, SAH detection, recombinant enzyme; measured here: PNMT max response; stronger effect = lower value.
In assay [5] the target is Glutathione peroxidase 1 (Homo sapiens) (UniProt P07203). Nature of the assay: Primary qHTS Assay for Inhibitors of Recombinant Selenoprotein Glutathione Peroxidase 1 (GPX1) (AID 1845191). Also: nearly all actives have a fitted effect of over 65% in size. The following applies: recombinant GPX1, GR-coupled NADPH fluorescence, 15 min; series mostly up to 48.8 µM. In short, it runs like this: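 GR-coupled assay: compounds preincubated 30 min at room temperature with GPX1, then reaction started with CHP; final 10 nM GPX1, 1 mM GSH, 0.5 mM CHP, 0.5 mM NADPH, 100 nM GR, 0.01% BSA, pH 7.5 Tris buffer. NADPH fluorescence (340/450 nm) read at 0 and 15 min.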

Assay [6] addresses Phospholipid hydroperoxide glutathione peroxidase GPX4 (Homo sapiens) (UniProt P36969). Nature of the assay: Primary qHTS Assay for Inhibitors of Recombinant Selenoprotein Glutathione Peroxidase 4 (GPX4) (AID 1845192). Also: nearly all actives have a fitted effect of over 65% in size. As to activity change, negative = inhibition: % is scaled to controls: 0 for no effect and ±100 for the full control effect. The following applies: recombinant GPX4, GR-coupled NADPH fluorescence, 15 min; series mostly up to 50 µM. In short, it runs like this:
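GR-coupled assay: recombinant GPX4 preincubated 30 min with compound at room temperature; final 200 nM GPX4, 1 mM GSH, 0.5 mM cumene hydroperoxide, 0.5 mM NADPH, 100 nM GR, 0.01% BSA, pH 7.5 Tris. NADPH fluorescence (340/450 nm) read at 0 and 15 min.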
(In general: qHTS replaces the single test concentration by a dilution series.)

For assay [7], the target named is Luciferin 4-monooxygenase (Photinus pyralis) (UniProt P08659). The assay is described as follows: Primary firefly luciferase (FLuc) qHTS assay for identification of artifact compounds. (AID 1845220). Also: nearly all actives have a fitted effect of over 60% in size. Also: potency is read from the fitted curve at half-maximal effect.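 As to activity change, negative = inhibition: plate controls were DMSO vehicle for no effect and no enzyme for full effect.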 The following applies: purified firefly luciferase, luminescence, 5 min; series mostly up to 54.1 µM. In short, it runs like this:
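D-luciferin and ATP (10 uM each, final) in Tris acetate buffer pH 7.6 were incubated with compounds for 15 min at room temperature. The reaction was started with 10 nM Photinus pyralis luciferase and luminescence read after 5 min. Percent inhibition was fitted to a 4-parameter Hill equation.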

A short description of assay [8]: Primary fluorescence-based thiol-reactive (MSTI) qHTS assay for identification of artifact compounds. (AID 1845221). Also: nearly all actives have a fitted effect of over 65% in size. Also: potency is read from the fitted curve at half-maximal effect. The following applies: MSTI thiol-reactivity probe, 1 h; series mostly up to 53.8 µM. In short, it runs like this: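 A multi-concentration qHTS design tested compounds against 4 uM MSTI, pH 7.4 phosphate-buffered saline. Plates were protected from light for 1 h at room temperature before imaging fluorescence.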

Assay [9] deals with Nanoluciferase (engineered Oplophorus gracilirostris luciferase). The assay is described as follows: Primary Nanoluciferase (NLuc) qHTS assay for identification of artifact compounds. (AID 1845222). Also: potency is read from the fitted curve at half-maximal effect. The following applies: NLuc-conditioned medium, Nano-Glo luminescence, 5 min; series mostly up to 54.1 µM. In short, it runs like this: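 Diluted conditioned medium from NLuc-expressing S16 cells treated with compounds for 15 min at room temperature, then Nano-Glo substrate added; luminescence read after 5 min. Percent inhibition versus no-enzyme and DMSO controls fitted to 4-parameter Hill equation.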

Assay [10] is described as follows: Primary redox qHTS assay for identification of artifact compounds. (AID 1845223).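 Also: 0% = DMSO and 100% = reference compound.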 The following applies: Amplex Red/HRP redox cycling with DTT, fluorescence; series mostly up to 53.8 µM. In short, it runs like this: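 Amplex Red (25 uM) and HRP (250 mU/mL) in HBSS, with compounds for 15 min, then 250 uM DTT for 30 min, room temperature, dark. Fluorescence 525/598 nm read; normalized to DMSO and 10 uM DA3003; Hill fit.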

The nature of assay [11]: NCATS anti-infectives library activity on the primary C. elegans qHTS viability assay (AID 1745855; calls by dose curve). The following applies: C. elegans worm area imaging, day 7; at 41.8 µM (top of the series). The procedure, abridged: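 Viability read-out is GFP fluorescence of PE254-GFP-FLuc C. elegans, measured by laser cytometry (488 nm) at day 0, 3 and 7. Ten L1 worms per well were incubated 7 days at 21 °C with compounds and bacterial capsules in S medium.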

Assay [12] can be described thus: Viability counterscreen for antagonist of constitutive androstane receptor (CAR) against the NCATS DSHEA and TCM libraries (AID 1794837).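 Also: compound exposure lasted 24 h before viability reading; 0% is about no effect.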 The following applies: CAR reporter cell line viability counterscreen, qHTS; series mostly up to 40 µM. In short, it runs like this: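 HepG2-CYP2B6-hCAR cells (2,500/well) were allowed to attach for 5 h, then exposed to compounds with 48 uM CITCO for 24 h at 37C. Viability was read by CellTiter-Fluor fluorescence after 1 h.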
In general terms: A counterscreen serves to expose hits that act by an unwanted route or on another target.

The nature of assay [13]: Viability counterscreen for agonist of constitutive androstane receptor (CAR) against the NCATS DSHEA and TCM libraries (AID 1794838). Also: 0% is about no effect. The following applies: HepG2 cell viability counterscreen, CAR agonist assay, co-treated with 0.75 µM CAR antagonist; series mostly up to 40 µM. The procedure, abridged:
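HepG2-CYP2B6-hCAR cells (2,500/well) attached 5 h, then got compounds plus 0.75 uM PK11195 final. After 24 h at 37C, viability read by CellTiter-Fluor fluorescence (Ex/Em 405/540 nm).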

The target of assay [14] is Nuclear receptor subfamily 1 group I member 3 (Homo sapiens) (UniProt Q14994). Nature of the assay: Primary qHTS for agonist of constitutive androstane receptor (CAR) against the NCATS DSHEA and TCM libraries (AID 1794839). Also: 0% is about no effect. The following applies: CAR agonist reporter cells, qHTS luminescence, CAR antagonist co-added at 0.75 µM; series mostly up to 40 µM. The procedure, abridged: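 HepG2-CYP2B6-hCAR cells (2,500/well) were attached for 5 h, then treated for 24 h at 37 °C with compounds plus 0.75 µM PK11195. Luciferase luminescence (ONE-Glo) was read, with CellTiter-Fluor viability (Ex/Em 405/540 nm).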

A short description of assay [15]: HepG2 viability counterscreen (readout 2: ATP content) against the NCATS DSHEA and TCM libraries (AID 1794840).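 Also: HepG2 cells exposed to substances for about 24 h; 0% is about no effect.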 The following applies: ATP content luminescence; series mostly up to 27.3 µM. The procedure, abridged:
(§1)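 HepG2 cells (1,000 cells/well) attached ~4 h, then treated ~24 h at 37C with substances. Protease activity read by GF-AFC (25 uM final, 30 min, Ex/Em 380/510 nm); ATP content then by CellTiter-Glo luminescence.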

The nature of assay [16]: HepG2 viability counterscreen (readout 1: protease activity) against the NCATS DSHEA and TCM libraries (AID 1794841).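 Also: cells exposed to compounds for about 24 h before the protease read; 0% is about no effect.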 The following applies: qHTS concentration series; series mostly up to 27.3 µM. The procedure, abridged: as §1

Chain of Phenylethanolamine N-methyltransferase (Homo sapiens) (P11086 whole entry, looked up): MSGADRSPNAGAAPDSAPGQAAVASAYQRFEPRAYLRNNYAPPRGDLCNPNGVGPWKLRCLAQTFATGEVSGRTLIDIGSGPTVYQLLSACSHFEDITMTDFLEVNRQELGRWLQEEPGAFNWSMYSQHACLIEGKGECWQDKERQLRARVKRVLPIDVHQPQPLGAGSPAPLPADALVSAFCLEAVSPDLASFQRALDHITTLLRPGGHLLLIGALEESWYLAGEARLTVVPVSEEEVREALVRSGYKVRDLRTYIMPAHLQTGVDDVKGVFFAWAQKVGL
Chain of Catechol O-methyltransferase (Homo sapiens) (P21964 whole entry, looked up): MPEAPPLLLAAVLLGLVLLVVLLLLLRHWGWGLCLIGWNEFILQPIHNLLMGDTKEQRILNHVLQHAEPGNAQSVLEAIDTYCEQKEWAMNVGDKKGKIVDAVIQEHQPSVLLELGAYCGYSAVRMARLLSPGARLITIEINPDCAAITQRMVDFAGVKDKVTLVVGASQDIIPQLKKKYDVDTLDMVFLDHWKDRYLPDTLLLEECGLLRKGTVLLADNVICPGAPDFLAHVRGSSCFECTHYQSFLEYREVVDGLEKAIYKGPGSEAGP
Chain of Glutathione peroxidase 1 (Homo sapiens) (P07203 whole entry, looked up): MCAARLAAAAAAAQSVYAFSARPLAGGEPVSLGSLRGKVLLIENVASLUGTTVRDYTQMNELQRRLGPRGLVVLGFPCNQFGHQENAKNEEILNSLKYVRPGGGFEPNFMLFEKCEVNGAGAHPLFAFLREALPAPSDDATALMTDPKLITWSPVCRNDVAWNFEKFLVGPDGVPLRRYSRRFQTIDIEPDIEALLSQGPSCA
Chain of Phospholipid hydroperoxide glutathione peroxidase GPX4 (Homo sapiens) (P36969 whole entry, looked up): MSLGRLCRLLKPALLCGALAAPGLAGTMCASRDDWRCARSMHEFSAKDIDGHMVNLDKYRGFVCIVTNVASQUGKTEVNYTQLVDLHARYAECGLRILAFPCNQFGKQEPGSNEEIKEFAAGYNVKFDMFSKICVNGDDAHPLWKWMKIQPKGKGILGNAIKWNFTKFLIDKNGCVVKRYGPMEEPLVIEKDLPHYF
Chain of Nicotinamide N-methyltransferase (Homo sapiens) (P40261 whole entry, looked up): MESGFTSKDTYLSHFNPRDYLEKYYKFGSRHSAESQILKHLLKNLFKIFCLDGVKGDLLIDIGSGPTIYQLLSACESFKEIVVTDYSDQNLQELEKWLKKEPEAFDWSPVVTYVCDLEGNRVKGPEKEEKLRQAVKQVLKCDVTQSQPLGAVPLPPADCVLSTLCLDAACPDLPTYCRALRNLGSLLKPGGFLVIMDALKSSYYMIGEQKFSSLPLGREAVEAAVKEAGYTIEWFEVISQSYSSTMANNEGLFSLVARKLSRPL
Chain of Nuclear receptor subfamily 1 group I member 3 (Homo sapiens) (Q14994 whole entry, looked up): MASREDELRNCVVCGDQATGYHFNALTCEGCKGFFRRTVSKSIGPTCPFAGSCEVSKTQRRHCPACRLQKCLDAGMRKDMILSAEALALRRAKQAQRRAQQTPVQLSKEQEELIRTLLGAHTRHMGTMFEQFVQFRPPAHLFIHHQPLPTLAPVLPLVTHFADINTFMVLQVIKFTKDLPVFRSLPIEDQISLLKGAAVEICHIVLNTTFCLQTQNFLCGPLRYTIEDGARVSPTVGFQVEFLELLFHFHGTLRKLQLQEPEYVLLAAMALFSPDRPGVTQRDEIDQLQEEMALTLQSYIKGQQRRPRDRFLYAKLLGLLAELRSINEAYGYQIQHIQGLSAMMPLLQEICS

Take `COc1cc(C2Oc3c(OC)cc(CCCO[C@@H]4O[C@H](CO)[C@@H](O)[C@H](O)[C@H]4O)cc3C2CO)ccc1O` (stereo not given in full): the results for the activity in [1], in [3] and in assay [4] were -72%, 0% and 4.57%, respectively. Further, the activity change, negative = inhibition in assay [2] came out at 2.87% [at 29.8 µM]. The Potency entry in assay [5], in assay [6], in assay [7], in assay [9] and in assay [10] was “inactive” throughout. Also, the Potency in assay [8] was 13 µM (active).
On to `CCOC(=O)O[C@]1(C(=O)COC(=O)CC)CC[C@H]2[C@@H]3CCC4=CC(=O)C=C[C@]4(C)[C@H]3[C@@H](O)C[C@@]21C`, for which, in [5], the Potency result is “inactive”.
For `CC(=O)Oc1c(C)cc(OCC(O)CNC(C)C)c(C)c1C` (stereo not given), in assay [5], the Potency entry is “inactive”.
As to `CC(C)(O)C1CC=C(C(=O)OCC2OC(Oc3c(O)cc(C(=O)O)cc3O)C(O)C(O)C2O)CC1` (stereo not given), the activity is -71.8% in assay [1], -2.85% in assay [3] and -2.18% in assay [4]. Besides, in assay [2], the activity change, negative = inhibition was -3.66% [at 29.8 µM]. In addition, the Potency result in assay [5], in assay [6], in assay [7], in assay [9] and in assay [10] was “inactive” throughout.
As for `CCOc1nc2cccc(C(=O)O)c2n1Cc1ccc(-c2ccccc2-c2noc(=O)[nH]2)cc1`, in assay [11], the outcome was “inactive”. Moreover, the Potency result in assay [5], in assay [6], in assay [7] and in assay [10] was “inactive” each time. In addition, in assay [9], the Potency is 21.3 µM (active).
In the case of `CC(=O)N(CC(C)C(=O)O)c1c(I)cc(I)c(N)c1I` (stereo not given), the Potency entry in [5] and in assay [6] was “inactive” in each case.
`COCCN(C)Cc1ccc2nc3sc(C(=O)N(C)C4CCCCC4)cn3c2c1`: the values for the activity in assay [1], in assay [3] and in assay [4] were -4.7%, 1.46% and -2.94%, respectively. Further, the activity change, negative = inhibition in assay [2] came out at 0%. Also, the Potency result in assay [5], in assay [7], in assay [8] and in [9] was “inactive” each time.
Consider `CO[C@H](C(=O)[C@@H](O)[C@@H](C)O)C1Cc2cc3cc(O[C@H]4C[C@@H](O[C@H]5C[C@@H](O)[C@H](O)[C@@H](C)O5)[C@@H](O)[C@@H](C)O4)c(C)c(O)c3c(O)c2C(=O)[C@H]1O[C@H]1C[C@@H](O[C@H]2C[C@@H](O[C@H]3C[C@](C)(O)[C@H](O)[C@@H](C)O3)[C@H](O)[C@@H](C)O2)[C@H](O)[C@@H](C)O1` (stereo not given in full), for which the Potency result in assay [5] is “inactive”.
Regarding `C=C1CC[C@@H]2[C@](C)(CO)[C@H](O)CC[C@@]2(C)[C@@H]1C/C=C1/C(=O)OC[C@H]1O`, the Potency entry in assay [5] and in assay [6] was “inactive” throughout.
`CC1(C)O[C@@H]2C[C@H]3[C@@H]4CCC5=CC(=O)C=C[C@]5(C)[C@H]4[C@@H](O)C[C@]3(C)[C@]2(C(=O)CO)O1`: the Potency result in assay [5] and in assay [6] was “inactive” each time.
With `C/C=C(\C)C(=O)O[C@H]1[C@@H](O[C@]2(COC(=O)CC(C)C)O[C@H](COC(=O)C(C)C)[C@@H](OC(C)=O)[C@@H]2O)O[C@H](COC(C)=O)[C@@H](O)[C@@H]1O`, the activity is -75.6% in [1], 2.56% in assay [3] and -1.49% in assay [4]. For the same compound, the activity change, negative = inhibition in assay [2] is 0% [at 19.1 µM]. For the same compound, the Potency entry in assay [5] and in assay [9] was “inactive” in each case. In addition, in [7], the Potency was 4.46 µM (active).
For `COc1cc(C(O)C(CO)Oc2ccc(CCCO[C@@H]3O[C@@H](C)[C@H](O)[C@@H](O)[C@H]3O)cc2OC)ccc1O` (stereo not given in full), the activity in assay [1] was -72.8%; in assay [3] it was -3.89%; in assay [4] it was -4.24%. Besides, the activity change, negative = inhibition in [2] was -3.44% [at 29.8 µM]. In addition, the Potency result in [5], in assay [6], in assay [7], in assay [9] and in [10] was “inactive” throughout.
As to `CC1=C(/C=C/C(C)=C/C=C/C(C)=C/C=C/C=C(C)/C=C/C=C(C)/C=C/C2=C(C)CCCC2(C)C)C(C)(C)CCC1`, the outcome in assay [12], in [13], in assay [14], in assay [15] and in [16] was “inactive” in each case. Besides, the Potency entry in assay [5] and in [6] was “inactive” in each case.
